PubChem BioAssay AID652057 (Broad Institute, 2013)
About 1,000 (71%) of roughly 1,400 compounds were called active. No rule for the calls is given here. The set was probably picked from earlier hits. Only a sample is shown. Results with a measured potency or affinity are listed apart.

test: blockers of HIV-1 envelope-mediated cell-cell fusion – cherry-pick, dose response (AID 652057); details: HeLa-JRFL Env/CEM21 cell fusion, luciferase; series mostly up to 35 µM

Activity change, negative = inhibition, inactive:
CCCNC(=O)C[C@H]1C[C@H]2c3cc(NC(=O)CN(C)C)ccc3O[C@H]2[C@H](CO)O1
c1csc(-c2csc3ncnc(NCCCN4CCOCC4)c23)c1
Clc1ccc(OCCN2CCN(c3ncnc4sccc34)CC2)cc1
Cc1cccc(C)c1NC(=O)N1CCN(c2nc3ccccc3s2)CC1
C[C@@H]1CN([C@H](C)CO)C(=O)c2cc(NC(=O)Nc3ccccc3)ccc2O[C@@H]1CN(C)S(=O)(=O)c1ccccc1
Cc1nnc(SC(=O)N2c3ccccc3Sc3ccccc32)s1
Cc1ccc(S(=O)(=O)N(C)C[C@@H]2Oc3cc(C#CC4CCCC4)ccc3S(=O)(=O)N([C@H](C)CO)C[C@H]2C)cc1
O=C(C[C@H]1C[C@H]2c3cc(NC(=O)Cc4ccncc4)ccc3O[C@H]2[C@@H](CO)O1)NCc1ccncc1
O=C(C[C@@H]1C[C@H]2c3cc(NC(=O)NC4CCCCC4)ccc3O[C@H]2[C@@H](CO)O1)NCc1ccncc1
O=C(NNC(=O)C(c1ccccc1)c1ccccc1)c1ccccn1
CN(Cc1cccs1)c1ncnc2sccc12
O=C(COC(=O)c1ncc(Cl)c(Cl)c1Cl)NCc1cccs1
COc1ccc(-c2cn3c(C)c(C(=O)Nc4cccc(NC(C)=O)c4)sc3n2)cc1
O=C1COc2ccc(-c3csc(=Nc4ccc(OC(F)F)cc4)n3CC3CCCO3)cc2N1 (stereo unspecified)
CCc1ccc(-c2nc(CN3CCC(C(=O)NCCc4ccc(OC)c(OC)c4)CC3)c(C)o2)cc1
CC(NNC(=S)N1CCCCCC1)c1ccc2ccccc2n1 (stereo unspecified)
CCN1C(=O)[C@H]2[C@@H](c3ccc(C(F)(F)F)cc3)N[C@]3(CCCN(Cc4ccccc4)C3=O)[C@H]2C1=O
O=C(Cn1ncc2c(=O)oc3ccccc3c21)N1CCC(N2CCCCC2)CC1
COc1ccc(CCNC(=O)C2CCCN(Cc3nc(-c4cccc(Cl)c4)oc3C)C2)cc1OC (stereo unspecified)
C[C@@H]1CN([C@H](C)CO)C(=O)c2cccc(NC(=O)c3cnccn3)c2O[C@H]1CN(C)Cc1ccccc1
C[C@@H]1CN([C@H](C)CO)C(=O)c2cccc(NC(=O)c3ccncc3)c2O[C@@H]1CN(C)Cc1ccc(C(=O)O)cc1
CCCNC(=O)C[C@@H]1C[C@H]2c3cc(NC(=O)Cc4ccncc4)ccc3O[C@H]2[C@H](CO)O1
COC(=O)c1ccc(C(=O)NC2CCCc3c2cnn3-c2ccc(C)c(C)c2)cc1 (stereo unspecified)
COc1ccccc1N1CCN(Cc2ccc(O)c3ncccc23)CC1
CC1CCCN(C(=O)c2ccc(S(=O)(=O)N3CCC(c4nc5ccccc5s4)CC3)cc2)C1 (stereo unspecified)
O=C(Nc1ccc(S(=O)(=O)N2CCN(Cc3ccccc3)CC2)cc1)c1cnccn1
O=C(Cc1ccccc1)N[C@@H]1C=C[C@H](CC(=O)N2CCCCC2)O[C@@H]1CO
COc1cccc(S(=O)(=O)N[C@H]2CC[C@@H](CCN)O[C@@H]2CO)c1
COc1ccc(S(=O)(=O)N[C@@H]2C=C[C@H](CC(=O)N3CCC(Cc4ccccc4)CC3)O[C@@H]2CO)cc1
COc1cccc(S(=O)(=O)N[C@@H]2CC[C@H](CCN)O[C@H]2CO)c1
CCCCCn1c(=O)[nH]c2cc(C(=O)N3CCN(Cc4ccc5c(c4)OCO5)CC3)ccc2c1=O
CCc1cnc(N2[C@H](C#N)[C@H](c3ccc(C#Cc4ccccc4F)cc3)[C@H]2CO)s1
Cc1ccc(C(=O)NCc2ccccn2)cc1S(=O)(=O)N1CCCCC1
CN(C(=O)c1cccc(NC(=O)Cc2cccc(NC(=O)C3CCCN(C(=O)C4CCC4)C3)c2)c1)C1CCC1 (stereo unspecified)
CCCn1c(=S)[nH]c2cc(C(=O)N3CCCC(C(=O)OCC)C3)ccc2c1=O (stereo unspecified)
COc1ccc(S(=O)(=O)NC[C@@H]2CC[C@H]3[C@H](CN3Cc3cc(F)ccc3F)O2)cc1
COCC(C)n1c(-c2ccc3c(c2)NC(=O)CO3)csc1=Nc1ccc(OC(F)F)cc1 (stereo unspecified)
C[C@@H]1CN([C@H](C)CO)C(=O)c2cccc(NS(=O)(=O)c3cn(C)cn3)c2O[C@H]1CN(C)C(=O)Nc1ccc(F)cc1
O=C(N/N=C/c1ccc(-n2ccnc2)cc1)c1cccs1
Cc1ccc(NC(=O)c2ccc(CN3CCc4ccccc4C3)cc2)cc1
O=C(Nc1ccc(S(=O)(=O)N2CCCC2)cc1)c1ccc(CN2CCOCC2)cc1
C=C(C)CN(CC)c1nc(N)c2c(N)nc3c(c2c1C#N)CC(=O)N3C12CC3CC(CC(C3)C1)C2
CCc1nc(N2CCCCC2C)c2oc3ccccc3c2n1 (stereo unspecified)
CCOc1ccc2c(c1)-c1c(ssc1=S)C(C)(C)N2C(=O)c1ccco1
O=C(COC(=O)c1cccc(S(=O)(=O)N2CCOCC2)c1)NCc1ccccc1
CC(C)OCCCNc1ncnc2c1[nH]c1ccccc12
Cc1ccccc1OCCCCn1cnc2ccccc21
COCC(=O)Nc1ccc2c(c1)C(=O)N(C)C[C@@H](OC)[C@H](C)CN(C(C)=O)[C@H](C)CO2
CCN(CC)CCN(C(=O)c1cc(Cl)sc1Cl)c1nc2cc3c(cc2s1)OCO3
O=C(C[C@@H]1C=C[C@@H](NC(=O)Nc2ccc3c(c2)OCO3)[C@H](CO)O1)NCc1ccc(F)cc1
COc1ccccc1CNC(=O)C[C@H]1C[C@@H]2c3cc(NC(=O)c4cccnc4)ccc3O[C@@H]2[C@@H](CO)O1
O=C(Nc1cccc(F)c1)N[C@@H]1CC[C@H](CCNS(=O)(=O)c2cccc(Cl)c2)O[C@@H]1CO
CCS(=O)(=O)N[C@H]1CC[C@@H](CC(=O)NCc2ccc(Cl)cc2)O[C@@H]1CO
COc1cccc(CNC(=O)C[C@@H]2C=C[C@H](NC(=O)C3CCC3)[C@H](CO)O2)c1
O=C(C[C@H]1C[C@@H]2c3cc(NC(=O)C4CCOCC4)ccc3O[C@@H]2[C@@H](CO)O1)NCc1ccccc1F
C[C@@H]1CN([C@H](C)CO)C(=O)c2cccc(NS(=O)(=O)c3ccc(Cl)cc3)c2O[C@H]1CN(C)CC1CCCCC1
